The record followed here is PubChem BioAssay AID2216 (Broad Institute, 2009).

Hit rate of the full screen: of about 300,000 compounds, about 3,300 (1.1%) were called active. Not shown: some 6% with an inconclusive outcome. This excerpt belongs to a sample that is enriched for actives. Unmarked numbers belong to inactive results.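 Rule for the calls: active = more than half of the replicate wells show a fall in the fluorescence ratio signal beyond about 16% (limit read from the data, passing the limit was not always enough); inconclusive = exactly half of the replicate wells pass the set limit; inactive = fewer than half of replicates pass the limit.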

For this experiment, the system named is Ran GTPase (GTP-bound) - importin-beta complex. Put plainly: inhibitors of RanGTP-importin-beta interaction, primary screen, biochemical, FRET, CFP-Ran, YFP-importin-beta, homogeneous (AID 2216).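 Note: 0% = DMSO wells and 100% = Ran loaded with GDP instead of GTP.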 To be noted: cell-free CFP-Ran/YFP-importin-beta FRET ratio; active compounds read high; concentration not given here.
The term inhibition denotes the change of the read-out against control, counted positive when it falls. Take `COc1cnn(-c2ccc([N+](=O)[O-])cc2)c(=O)c1Cl`: the inhibition is 9.19%.
`CS(=O)(=O)c1ccc(Cl)c(NC(=O)COC(=O)c2ncc(Cl)c(Cl)c2Cl)c1`: the inhibition was -0.161%.
As for `O=C(NCCS(=O)(=O)NCc1ccc(Cl)cc1)c1ccccc1`, the inhibition is 5.39%.
Take `C/C=C/c1ccc(OCC(=O)OCC(=O)Nc2c(C)nn(-c3ccccc3)c2C)c(OC)c1`: the inhibition was 1.88%.
Turning to `COc1ccc(CCn2c(=N)c(C(=O)NCc3ccco3)cc3c(=O)n4cccc(C)c4nc32)cc1`, the inhibition was 21.1% (active).
To `COc1cccc(NC(=O)CSc2nccn(-c3ccc4c(c3)OCCO4)c2=O)c1` belongs -2.91%; to `Cc1ccccc1N/N=C/c1ccc(N2CCOCC2)cc1`, 1.62%.
In the case of `CCn1c2ccccc2c2cc(NC(=O)CNC)ccc21`, the inhibition was 18.8% (active).
The same measure for `COc1ccc(NS(=O)(=O)c2ccc(C)c(C(=O)N(C)Cc3ccc(OC)cc3OC)c2)cc1`: -0.0635%.
Consider `CCCC(=O)N1CCc2[nH]c3ccccc3c2C1`, for which the inhibition was 29% (active).
To `CCC1Nc2ncnc(N3CCN(c4ccccc4)CC3)c2N(Cc2ccc(Cl)cc2)C1=O` (configuration not stated) belongs 3.14%.
Turning to `COc1ccc(Cc2nnc(SCC(=O)N(c3ccccc3)C(C)C)n(N)c2=O)cc1`, the inhibition is -2.45%.
As for `COc1ccc2oc(=O)c(C(=O)N3CCCC3)cc2c1`, the inhibition is 0.715%.
Take `COc1ccc(N=C(C)c2sc3ccccc3c2O)cc1`: the inhibition is 39.4% (active).
With `COCCNc1nc2nonc2nc1N1CCCC1c1nccs1` (configuration not stated), the inhibition was 24.9% (active).
With `COc1ccc(C(=O)N/N=c2\oc3ccccc3cc2C(N)=O)cc1`, the inhibition is 4.55%.
`CCCCn1c(N)c(N(CCC(C)C)C(=O)CC2OC(=O)c3ccccc32)c(=O)[nH]c1=O` (configuration not stated): the inhibition is 0.056%.
For `COc1ccc(CCC(=O)c2ccc(OC)cc2)cc1`, the inhibition is 0.925%.
To `O=C(Nc1cc2c3c(c1)CC(=O)N3CCC2)c1ccccc1F` belongs 0.312%.
Regarding `CCOC(=O)c1cc2occc2n1CC(=O)N1CCN(C(=O)c2ccco2)CC1`, the inhibition is -1.58%.
For `CSCCC(NC(=O)COc1ccccc1)C(=O)OCCOc1ccc(F)cc1` (configuration not stated), the inhibition is 6.76%.
For `CCc1noc(C)c1C(=O)N1CCCC(N2CCN(c3ccc(F)cc3)CC2)C1` (configuration not stated), the inhibition is 3.28%.
Consider `Cc1cc(=O)oc2cc(NC(=O)C(C)Oc3ccccc3)ccc12` (configuration not stated), for which the inhibition is 3.05%.
As to `COc1ccccc1C(=O)NCCC(=O)NN1C(=O)NC2(CCCCC2)C1=O`, the inhibition was -3.94%.
In the case of `Cc1ccc(S(=O)(=O)NCC(=O)N2CCN(c3ccccn3)CC2)cc1`, the inhibition is -4.7%.
On to `Cc1ccc(NC(=O)CN2CCc3ccccc3C2)cc1`, for which the inhibition was -0.397%.
To `O=C(CN1CCOCC1)Nc1c(-c2ccccc2)c2cc(Br)ccc2[nH]c1=O` belongs -3.33%.
Regarding `COc1cccc(C(=O)OCc2cc(=O)oc3c(C)c(C)ccc23)c1OC`, the inhibition was -2.35%.
The same measure for `Nc1c(C(=O)Nc2ccc3c(c2)OCCO3)nnn1Cc1ccccc1`: -8.94%; for `COc1ccc(CN2[C@@H](CC(=O)O)c3cc(F)ccc3S2(=O)=O)cc1`: 3.99%.
To `CCc1ccc(C(=O)COC(=O)c2ccco2)cc1` belongs -1.46%.
Take `O=c1oc2cc(O)ccc2cc1-c1ccc(F)cc1`: the inhibition is 149% (active).
With `Cn1c(SCC(=O)c2ccc(F)cc2)nnc1-c1ccccn1`, the inhibition was 8.68%.
The same measure for `COc1ccc(C2CC(c3cccs3)=NN2C(=O)CSc2nncs2)cc1OC` (configuration not stated): -2.68%; for `O=C(CSC(=S)N1CCOCC1)c1ccccc1`: 0.663%; for `Cc1onc(-c2ccccc2Cl)c1C(=O)N(Cc1ccc(N(C)C)cc1)C(C)C`: -1.47%.
Turning to `CCOC(=O)N1CCN(CC(=O)Nc2cc(C)nn2-c2nc3ccccc3s2)CC1`, the inhibition was -2.13%.
Regarding `CCOc1ccccc1N(CC(=O)Nc1ccccc1C(=O)OC)S(C)(=O)=O`, the inhibition was 2.19%.
For the compound `COc1cc(-c2nnc(NC(=O)C3=COCCO3)o2)cc(OC)c1OC`, the inhibition was -0.69%.
In the case of `CCOC(=O)/C(C#N)=C/c1ccc(N2CCN(Cc3ccccc3)CC2)cc1`, the inhibition is 72.8% (active).
On to `CCOC(=O)C1(Cc2cccc(OC)c2)CCN(C(C)CC(C)(C)O)CC1` (configuration not stated), for which the inhibition is 2.47%.
The same measure for `CCCCCN(C(=O)CCC(=O)OCC(=O)NC1CCC(C)CC1)c1c(N)n(CCCC)c(=O)[nH]c1=O` (configuration not stated): 10.6%; for `Cc1cccc(C2c3[nH]c4ccccc4c3CCN2C(=O)c2cc(-c3cccn3C)n[nH]2)n1` (configuration not stated): 21.1% (active).
Take `O=C(COC(=O)c1ncc(Cl)c(Cl)c1Cl)NNC(=O)c1ccccc1`: the inhibition is 7.08%.
As for `Cc1cc(NCc2ccco2)n2c(nc3ccccc32)c1C#N`, the inhibition is 102% (active).
To `Cn1cncc1COC(=O)c1ccc(Cl)cc1` belongs 0.688%.
`Cc1nc(Nc2ccccc2F)c2nnn(Cc3ccccc3Cl)c2n1`: the inhibition was 35.1% (active).
Regarding `Cc1nc(-c2ccc(F)cc2)c(CC(=O)Nc2cc(S(=O)(=O)N3CCCCC3)ccc2C)s1`, the inhibition is 1.23%.
Regarding `Cc1ccc(-n2c(SCC(=O)N3CCC(C(=O)O)CC3)nc3ccccc3c2=O)cc1C`, the inhibition is -0.912%.
The same measure for `Cn1cccc1-c1nc2ccccc2n1C`: 3.82%; for `CCCCN1C(=O)CCC(C(=O)O)C1c1ccc(OC)cc1` (configuration not stated): -1.74%; for `CCCCc1nc2cc(C(=O)N3CCCCC3CCO)ccc2o1` (configuration not stated): 2.55%.
Regarding `COc1cccc(C(=O)N/N=C(\C)c2cccc(NC(=O)c3ccc(F)cc3)c2)c1OC`, the inhibition is -1.6%.
Consider `Cc1ncc(CO)c(/C=N/NC(=O)c2cccc(S(=O)(=O)N3CCCC3)c2)c1O`, for which the inhibition is 38.4% (active).
As for `O=C1C(=O)N(CCN2CCOCC2)C(c2ccccn2)/C1=C(/O)c1ccc(Cl)cc1` (configuration not stated), the inhibition was 20.4% (active).
Consider `O=S(=O)(NCCNS(=O)(=O)c1ccccc1)c1ccccc1`, for which the inhibition was 1.2%.
The same measure for `COc1ccc2oc(C(=O)NCc3ccco3)c(C)c2c1`: -0.417%; for `Nc1cccc2c1C(=O)N(Cc1nnc(-c3ccccc3Br)o1)C2=O`: 35.1% (active); for `Cc1ccc(C(=O)NNC(=O)c2ccncc2)cc1S(=O)(=O)N1CCCCC1`: -4.29%.
To `Cn1nccc1C(=O)NC1CCCc2c1cnn2-c1ccccc1F` (configuration not stated) belongs 1.44%; to `CCOC(=O)c1ccccc1NC(=O)c1c(N)n(C)c(=O)[nH]c1=O`, -1.23%.
With `C=C(C)CNC(=O)c1ccc(OC2CCN(C(=O)COC)CC2)cc1`, the inhibition is -0.667%.
Turning to `O=C(Nc1ccccc1-c1ccccc1)c1cccs1`, the inhibition was 22.1% (active).
To `Cc1cccc(N2CCN(C(=O)CCS(=O)(=O)c3ccc4c(c3)NC(=O)C(C)S4)CC2)c1C` (configuration not stated) belongs 1.94%.
With `O=c1[nH]snc1-c1c(Cl)cccc1Cl`, the inhibition is 2.52%.
Regarding `Fc1ccc(CNc2nc3ccccc3n3nnnc23)cc1`, the inhibition is 28.7% (active).
With `COc1ccc(Cl)cc1NC(=O)CN(C)C(=O)c1cc2ccccc2cc1OC`, the inhibition is 1.71%.
With `Brc1cnc2ccccc2c1N1CCCCC1`, the inhibition was -1.98%.
As to `CC(C)(C)OC(=O)c1c(N)n(CCCN2CCCC2=O)c2nc3ccccc3nc12`, the inhibition is 41.8% (active).
To `Cc1cc(C)c(S(=O)(=O)n2cc(C(C)C(N)C(=O)O)c3ccccc32)c(C)c1` (configuration not stated) belongs -3.39%; to `CCOc1ccc(S(=O)(=O)NCCC(=O)N2CCCCCCC2)cc1`, 0.262%; to `CCCCn1c(N)c(N(CCOC)C(=O)c2cccc(S(=O)(=O)N3CCCCC3)c2)c(=O)[nH]c1=O`, 6.51%.
As for `OCCCNc1nc(-c2ccccc2)c2cc(Cl)ccc2n1`, the inhibition is 50.7% (active).
With `CS(=O)(=O)c1ccc(C(=O)OCC(=O)NNC(=O)COc2ccc(Cl)cc2)cc1`, the inhibition is -2.55%.
Turning to `CCCCn1c(N)c(N(CC)C(=O)c2ccc(N(C)S(=O)(=O)c3ccc(C)cc3)cc2)c(=O)[nH]c1=O`, the inhibition was -4.28%.
As to `Cc1cc(C)c(S(=O)(=O)N2CCCC2CNC(=O)c2ccc3c(c2)OCO3)c(C)c1` (configuration not stated), the inhibition is 4.9%.
With `CCCc1cc(=O)oc2c(C)c(OC(C)C(=O)NCC(O)c3ccccc3)ccc12` (configuration not stated), the inhibition was 1.81%.
With `CCOc1ccc(NC(=O)CN(C)C(=O)COc2cccc(CC)c2)cc1OCC`, the inhibition is -1.27%.
`COc1ccc2cc(C(=O)C3CCCN(C(=O)c4sc(C)nc4C)C3)ccc2c1` (configuration not stated): the inhibition was 0.445%.
As to `Cc1ccc(-c2cc(=O)[nH]c(NCc3ccccc3)n2)cc1`, the inhibition is 4.99%.
In the case of `CC(Oc1ccc(F)cc1)C(=O)Nc1ccccc1C(=O)NC1CC1` (configuration not stated), the inhibition was -6.02%.
Take `O=C(COC(=O)c1ccc([N+](=O)[O-])cc1Cl)NC(=O)c1ccccc1`: the inhibition was -13.9%.
On to `CCCc1cc(=O)oc2c(C)c(OCC(=O)NCc3ccccn3)ccc12`, for which the inhibition was 0.0468%.
As for `C=CCSc1nnc2c(n1)-c1cccc3cccc-2c13`, the inhibition was 6.48%.
The same measure for `CCCCCCc1cc2cc(-c3nnc(-c4ccccc4)o3)c(=O)oc2cc1O`: 161% (active); for `Cc1ccc(CCNC(=O)c2ccc3nc4ccccc4c(=O)n3c2)cc1`: 8.55%.
Consider `COC(C/C=C/C(=O)[C@@H](C)OCc1ccccc1)OC`, for which the inhibition is -3.23%.
On to `O=C1CN(C(=O)COc2c(Cl)cccc2Cl)c2ccccc2N1`, for which the inhibition is 0.217%.
With `CCN1CC=C2C(C#N)=C(N)C(C#N)(C#N)[C@H](c3ccoc3)[C@H]2C1`, the inhibition is 47.8% (active).
Consider `Cc1ccc(N2CCN(c3ccc(C)cc3)C2c2ccccn2)cc1`, for which the inhibition is 20.1% (active).
The same measure for `Cc1nc2ccccc2c(=O)n1-c1ccc(NS(=O)(=O)c2ccc(F)cc2F)cc1`: 0.359%; for `O=S(=O)(Nc1ccc(O)c2ccccc12)c1ccc(OC(F)(F)F)cc1`: 2.4%.
